# Screens (PubChem)
# Methyltransferases: Primary Screen for Target Class Profiling of Small Molecule Inhibitors of Methyltransferases; calls only at 40 µM; purified enzyme, MTase-Glo SAH luminescence; hits give low values; 3.9% of 25,000 active; call rule not given here
#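 Each enzyme was assayed with SAM and its substrate. SAH formation detected by MTase-Glo luminescence; single-point 40 uM screen[…].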
# Starred values were filed as active, the others as inactive; i = inactive; + = active, no number; ! = repeats disagree. This is one part of a sample in which hits are shown more often than they occur. On the % scale 0 is the no-effect control and ±100 the full control effect.
SMILES,Methyltransferases
Cc1ccc(CCNC(=O)CCc2nnc3n(Cc4ccccc4)c(=O)c4ccccc4n23)cc1,i
CCOc1ccc(C(=O)Cn2nc3n(CCCOC(C)C)c(=O)c4ccccc4n3c2=O)cc1,i
CCOc1ccccc1CNC(=O)c1cc2n(n1)CC(C)(C(=O)NCCC(C)C)N(C)C2=O (stereo unspecified),i
CC(C)CCNC(=O)C1(C)Cn2nc(C(=O)NCC(C)c3ccccc3)cc2C(=O)N1C (stereo unspecified),i
CCOc1ccccc1C(=O)N1CCC(c2n[nH]c(=O)n2Cc2ccc(OC)cc2)CC1,i
CCC(C)NC(=O)c1ccc2c(=O)n(Cc3ccccc3)c3nn(CC(=O)NC(C)C)c(=O)n3c2c1 (stereo unspecified),i
COc1ccccc1CN1C(=O)c2ccc(-c3ccco3)n2CC1(C)C(=O)NC1CCCC1 (stereo unspecified),i
CCN1CCCC1CNC(=O)c1cc(S(=O)(=O)CC)c(N)cc1OC (stereo unspecified),i
OC[C@H]1O[C@@H](OC[C@H]2O[C@@H](OCc3ccccc3)[C@H](O)[C@@H](O)[C@@H]2O)[C@H](O)[C@@H](O)[C@@H]1O,i
CC(C(=O)N1CCN(c2ccccc2)CC1)n1ccc2cc(S(=O)(=O)N3CCCC3)ccc21 (stereo unspecified),i
Clc1ccc(-c2csc(NN=C3CCCC3)n2)cc1,+!
O=C(CCn1ccc2cc(S(=O)(=O)N3CCCCC3)ccc21)NCc1ccco1,i
COc1ccc2cc3n(c2c1)CC(C)(C(=O)NCC1CCCO1)N(Cc1ccccc1)C3=O (stereo unspecified),i
OC[C@@]1(O)CO[C@H](OC[C@H]2O[C@@H](OCCc3ccccc3)[C@H](O)[C@@H](O)[C@@H]2O)[C@@H]1O,i
CSc1ccc(CCN2C(=O)c3cc4ccccc4n3CC2(C)C(=O)NC2CCCC2)cc1 (stereo unspecified),i
O=C(O)c1cc([N+](=O)[O-])ccc1NCCCc1ccccc1,i
C[C@@H]1O[C@@H](O[C@H]2[C@H](OC(=O)C34CCC(C)(C)CC3C3=CCC5C6(C)CC(O)C(O[C@@H]7O[C@H](CO)[C@@H](O)[C@H](O)[C@H]7O)C(C)(C(=O)O)C6CCC5(C)C3(CO)CC4)O[C@H](C)[C@H](O)[C@@H]2O)[C@H](O)[C@H](O)[C@H]1O[C@@H]1OC[C@@H](O)[C@H](O)[C@H]1O (stereo partly specified),+
CCCn1c(=O)c2ccc(Cl)cc2n2c(=O)n(CC(=O)c3ccc(F)cc3)nc12,i
CCCn1c(=O)c2ccc(C(=O)NC(C)C)cc2n2c(SCC(=O)c3ccc(F)cc3)nnc12,i
CC(C)NC(=O)c1ccc2c(=O)n(C3CC3)c3nn(CC(=O)Nc4cccc(Cl)c4)c(=O)n3c2c1,i
OCCN1CCN(CCCN2c3ccccc3Sc3ccc(Cl)cc32)CC1,i
CC1CCC(NC(=O)C2(C)Cn3c(ccc3-c3ccco3)C(=O)N2C2CCCCC2)CC1 (stereo unspecified),i
COCCOc1cc2ncnc(Cl)c2cc1OCCOC,i
CCCCCCCOc1cc2c(cc1/C(C)=C/c1ccc(C(=O)O)cc1)C(C)(C)CCS2(=O)=O,+
COc1ccc(OC)c(S(=O)(=O)N2CCc3nc(-c4ccc(Cl)cc4)ncc3C2)c1,i
SMILES,Methyltransferases
O=C(CCc1nnc2n(Cc3ccc(F)cc3)c(=O)c3ccccc3n12)NC1CCCCC1,i
CCC(C)NC(=O)c1ccc2c(=O)n(C(C)C)c3nn(CC(=O)Nc4ccccc4Cl)c(=O)n3c2c1 (stereo unspecified),i
CN1C(=O)c2cc(C(=O)NC3CCCCC3)nn2CC1(C)C(=O)NCc1ccccc1 (stereo unspecified),i
CC(C)(C)c1nn2c(SCC(=O)Nc3cccc(Cl)c3)nnc2[nH]c1=O,i
O=S(=O)(NC1CCCc2ccccc21)c1ccc2[nH]c3c(c2c1)CCCC3 (stereo unspecified),i
Cn1c(=O)c2[nH]c(-c3ccc(S(=O)(=O)O)cc3)nc2n(C)c1=O,+
CN(C)CC[C@H](CSc1ccccc1)Nc1ccc(S(=O)(=O)NC(=O)c2ccc(N3CCN(Cc4ccccc4-c4ccc(Cl)cc4)CC3)cc2)cc1[N+](=O)[O-],+
O=c1[nH]c2ccc(S(=O)(=O)N(CCO)CCO)cc2[nH]1,i
C=C1C(=O)O[C@@H]2[C@H]1[C@H](O)C[C@]1(C)[C@@H](O)CC=C(C)[C@@H]21,i
COC(=O)c1cc2n(n1)CC(C)(C(=O)NC1CCCCC1)N(Cc1ccc(Cl)cc1)C2=O (stereo unspecified),i
CN1C(=O)c2cc(C(=O)NCc3ccc(F)cc3)nn2CC1(C)C(=O)NC1CCCC1 (stereo unspecified),i
COc1ccc(OC)c(Nc2nc3c(S(=O)(=O)c4ccc(F)cc4)nnn3c3ccccc23)c1,i
COc1cc(N2CCC(N3CCN(C)CC3)CC2)ccc1Nc1ncc(Cl)c(-c2c[nH]c3ccccc23)n1,+
